The text below walks through data of PubChem BioAssay.

The structures appear in SMILES notation. Some of the results follow. Calls of active or inactive are those of the source.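 How the source made its calls, unless noted: active means signal rise of 40% or more at 20 µM, treated as a fluorescence artifact; inactive means the rest.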

Assay [1] addresses Protein Mdm4 (Homo sapiens) + E3 ubiquitin-protein ligase Mdm2 (Homo sapiens) (UniProt O15151+Q00987). The assay is described as follows: human Mdm2/MdmX binding disruption – cell-based, luminescence, single concentration, set 2, confirmation (AID 504601;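 active means mean inhibition of the luminescence signal across two replicates at or above 26 percent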). The conditions noted are these: SaOS-2 split-luciferase Mdm2/MdmX complementation, at 8 µM, stronger effect = higher value.
Assay [2] can be described thus: NF-kB reporter suppression in CF airway cells – cell-based, GFP fluorescence, single concentration, confirmation (AID 602472; in the data active means inhibition above about 40%;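 further: stimulus PAF is a Pseudomonas aeruginosa filtrate and not platelet activating factor; plate controls were DMSO wells with stimulus for no effect and unstimulated DMSO wells for full effect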). The conditions noted are these: KKLEB CF airway cells, PAF-induced NF-kB-GFP fluorescence, overnight; at 5 µM; stronger effect = higher value.
A short description of assay [3]: NFkB reporter suppression in cystic fibrosis bronchial cells – cell-based, uHTS hits, panel, cytotoxicity readout, dose response (AID 624344). The conditions noted are these: CF bronchial epithelial cells, PAF-induced NFkB reporter inhibition, with PAF, run 1; at 79 µM (top of the series) unless noted.
Experiment in assay [4]: as above
The conditions noted are these: CF bronchial epithelial cells, PAF-induced NFkB reporter inhibition, with PAF, run 2; at 79 µM (top of the series) unless noted.

The nature of assay [5]: inhibition of PEG-3 promoter luciferase signal – cell-based, HeLa, luciferase reporter, single concentration, confirmation (AID 602417;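 active means at 20 µM dose, 40% or more inhibition averaged across four replicates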). The conditions noted are these: HeLa PEG-Prom luciferase reporter, luminescence, overnight; at 20 µM; stronger effect = higher value.
Assay [6] can be described thus: HIF-2a driven luciferase blockers, single dose – luminescence, 786-0 RCC cells, confirmation (AID 651580;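 active means mean inhibition across four replicates of at least 40 percent at the single tested concentration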). The conditions noted are these: HIF-2a luciferase reporter luminescence, overnight, at 18.8 µM, stronger effect = higher value.
A short description of assay [7]: HIF-1a luciferase reporter signal reduction – MiaPaCa-2 cells, single concentration, counter-screen for HIF-2a inhibitor project, confirmation (AID 651589;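 active means mean inhibition of the reporter signal across four replicates at the single tested dose of 50% or more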). The conditions noted are these: MiaPaCa-2 HIF-1a luciferase reporter, desferoxamine, overnight; at 18.8 µM; stronger effect = higher value.
The target in assay [8] is Tumor necrosis factor receptor superfamily member 10B (Homo sapiens) (UniProt O14763). As to the kind of experiment: viability loss of caspase-8 NB7 cells with TRAIL – with/without TRAIL, luminescence panel, confirmation (AID 651596; in the data active means activity above about 50%). The conditions noted are these: NB7 neuroblastoma + caspase-8, TRAIL sensitization, NB7 Caspase-8, with TRAIL, mean of runs, at 10 µM, stronger effect = higher value.

Experiment in assay [9]: as above
The conditions noted are these: NB7 neuroblastoma + caspase-8, without TRAIL, NB7 Caspase-8, without TRAIL, mean of runs, at 10 µM.

Assay [10] can be described thus: apoptosome-driven caspase-3 activation blockers – biochemical, fluorescence, DEVD-Rh110, 20 µM, confirmation (AID 504614;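 active means mean inhibition of at least 40% at 20 µM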;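 further: plate controls were DMSO wells for no effect and DEVD-CHO caspase inhibitor control wells for full effect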). The conditions noted are these: reconstituted apoptosome, caspase-3 DEVD-Rh110 fluorescence; at 20 µM; stronger effect = higher value.
Assay [11] can be described thus: detection-step artefacts after completed caspase reaction – biochemical, fluorescence, Rh110, 20 µM, artefact control for Apaf-1 inhibitor project, confirmation (AID 504615). The conditions noted are these: quenched caspase reaction, at 20 µM, stronger effect = higher value.
Assay [12] is described as follows: fluorescence interference of Apaf-1 inhibitor hits, dose response, artefact control for Apaf-1 inhibitor project (AID 588538; call rule not given here). The conditions noted are these: fluorescence interference counterscreen, Apaf-1 assay format.
The nature of assay [13]: Brca1-Bard1 BiLC signal decrease – luminescence, single concentration, counter-screen for Mdm2/MdmX interaction inhibitor project, confirmation (AID 504668; call rule not given here). The conditions noted are these: Brca1/Bard1 bimolecular luciferase complementation counterscreen, at 8 µM, stronger effect = higher value.

Chain of Protein Mdm4 (Homo sapiens) + E3 ubiquitin-protein ligase Mdm2 (Homo sapiens) (O15151 whole entry, looked up): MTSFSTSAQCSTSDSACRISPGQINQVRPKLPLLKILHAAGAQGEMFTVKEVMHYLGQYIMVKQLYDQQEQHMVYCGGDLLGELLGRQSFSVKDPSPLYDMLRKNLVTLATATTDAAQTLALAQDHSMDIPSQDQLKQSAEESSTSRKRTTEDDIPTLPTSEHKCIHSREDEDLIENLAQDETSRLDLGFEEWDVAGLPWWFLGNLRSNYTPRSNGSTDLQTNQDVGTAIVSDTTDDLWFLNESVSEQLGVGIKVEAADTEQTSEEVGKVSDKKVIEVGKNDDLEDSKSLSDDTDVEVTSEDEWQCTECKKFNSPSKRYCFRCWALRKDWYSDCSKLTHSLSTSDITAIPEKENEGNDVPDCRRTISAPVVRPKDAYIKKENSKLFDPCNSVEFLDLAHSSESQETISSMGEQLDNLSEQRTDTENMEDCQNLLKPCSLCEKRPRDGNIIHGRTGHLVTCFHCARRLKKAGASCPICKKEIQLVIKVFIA
Chain of Protein Mdm4 (Homo sapiens) + E3 ubiquitin-protein ligase Mdm2 (Homo sapiens) (Q00987 whole entry, looked up): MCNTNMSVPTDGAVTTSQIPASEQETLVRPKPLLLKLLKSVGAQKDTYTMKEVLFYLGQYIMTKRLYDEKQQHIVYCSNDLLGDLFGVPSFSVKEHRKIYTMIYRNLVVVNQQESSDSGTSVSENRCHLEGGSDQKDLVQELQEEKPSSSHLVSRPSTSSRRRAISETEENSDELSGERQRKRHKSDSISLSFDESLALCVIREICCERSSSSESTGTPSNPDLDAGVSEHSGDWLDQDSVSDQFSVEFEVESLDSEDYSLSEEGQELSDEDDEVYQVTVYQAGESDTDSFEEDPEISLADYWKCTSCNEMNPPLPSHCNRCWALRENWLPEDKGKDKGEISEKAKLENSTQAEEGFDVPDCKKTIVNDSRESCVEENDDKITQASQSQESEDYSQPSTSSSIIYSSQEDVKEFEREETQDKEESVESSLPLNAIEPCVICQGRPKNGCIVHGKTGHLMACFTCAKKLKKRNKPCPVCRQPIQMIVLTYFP
Chain of Tumor necrosis factor receptor superfamily member 10B (Homo sapiens) (O14763 whole entry, looked up): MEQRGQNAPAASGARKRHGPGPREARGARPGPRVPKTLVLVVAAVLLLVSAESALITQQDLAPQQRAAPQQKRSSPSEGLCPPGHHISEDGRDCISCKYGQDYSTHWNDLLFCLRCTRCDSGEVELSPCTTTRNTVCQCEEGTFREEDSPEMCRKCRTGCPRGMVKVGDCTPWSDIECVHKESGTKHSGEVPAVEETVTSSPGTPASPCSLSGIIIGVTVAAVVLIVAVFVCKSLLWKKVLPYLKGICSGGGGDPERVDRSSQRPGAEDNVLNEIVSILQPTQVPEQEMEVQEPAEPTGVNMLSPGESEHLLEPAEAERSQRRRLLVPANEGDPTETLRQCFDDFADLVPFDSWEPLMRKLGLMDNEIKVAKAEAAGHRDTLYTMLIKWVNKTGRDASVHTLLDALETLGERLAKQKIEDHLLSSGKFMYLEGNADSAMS

As to `O=C(Nc1ccc(C(=O)N2CCOCC2)cc1)Nc1cccc(C(F)(F)F)c1`, the inhibition in [1] is 84.2% (active); in [2] it was 58.5% (active); in assay [3] it was 108%; in [4], 94.7%.
On to `Cc1cccc(NC(=O)c2nc(S(=O)(=O)Cc3ccccc3)ncc2Cl)c1`, for which the inhibition in assay [1] is 103% (active); in assay [5], 98.3% (active); in assay [2], 96.7% (active); in assay [6] it was 100% (active); in assay [7] it was 103% (active); in assay [3], 86.6%. Further, the inhibition in assay [4] stood at 95.1%. Further, the results for the activity in assay [8] and in assay [9] were 55.2% and 98.5%, respectively.
For the compound `CC(C)c1ccccc1OCC(O)CN(CC(O)COc1cccc2ccccc12)C(C)C` (stereo unspecified), the inhibition in assay [10] is 16.9% (inactive). For the same compound, the activation (fluorescence interference) in [11] was 14.2% (inactive).
The matching figures for `O=c1cc(N2CCCCC2)c(-c2ccccc2)nn1Cc1cccc(F)c1`: 18.3% (inactive) and 9.4% (inactive).
The matching figures for `c1ccc2c(CCN3CCNC[C@H]3Cc3cccc4ccccc34)cccc2c1`: 24.8% (inactive) and 8.34% (inactive).
Turning to `Oc1ccc(N=Cc2c(O)ccc3ccccc23)cc1`, the inhibition in assay [10] is 19.4% (inactive). In addition, the activation (fluorescence interference) in assay [11] is 0.51% (inactive).
`CC1CCCCC1NC(=O)/C(C#N)=C/C=C/c1ccccc1[N+](=O)[O-]` (stereo unspecified): the inhibition in assay [1] was 103% (active); in assay [6], 50.3% (active); in assay [7], 106% (active).
As to `CCCC[C@@H]1CN=C(N)N1CCc1cc(C(F)(F)F)cc(C(F)(F)F)c1`, the inhibition in [10] was 11.5% (inactive). In addition, the activation (fluorescence interference) in assay [11] was 3.05% (inactive).
The matching figures for `C#CCOCCOCCOCCNc1nc(N2CCN(C(=O)CCCCCCCCCCNC(=O)[C@H](CCCCN)n3cc(C)nn3)CC2)nc(N2CCN(C(=O)CCCCCCCCCCNC(=O)[C@H](CO)n3cc(CCCSC)nn3)CC2)n1`: 4.3% (inactive) and 3.38% (inactive).
Consider `CC(NC(=O)c1ccccc1SCC(=O)N1CCCC1)c1ccccc1` (stereo unspecified), for which, in assay [10], the inhibition is 22.9% (inactive). The activation (fluorescence interference) in assay [11] is -8.17% (inactive).
The matching figures for `Cc1ccc(-c2ccc(/C=N/NC(=O)CN3CCOCC3)o2)cc1[N+](=O)[O-]`: 27.9% (inactive) and -3.95% (inactive).
For the compound `COc1ccc(C(CCN(Cc2ccc(OC)c(OC)c2)C(=O)CCl)c2ccccc2)cc1` (stereo unspecified), the inhibition in assay [1] was 103% (active). Also, the activity in assay [8] and in [9] was 99.7% throughout.
In the case of `Cc1ccsc1/C=N/NC(=O)Cc1cc(=O)[nH][nH]1`, the inhibition in assay [10] was 17.5% (inactive). Further, in assay [11], the activation (fluorescence interference) was 8.37% (inactive).
The matching figures for `C#CCOCCOCCOCCNc1nc(N2CCN(C(=O)C([C@@H](C)O)n3cc([C@@H](N)CCCCN)nn3)CC2)nc(N2CCN(C(=O)[C@H](CCCCN)n3cc(CN)nn3)CC2)n1` (stereo partly specified): 1.31% (inactive) and -7.33% (inactive).
The matching figures for `O=S(=O)(Nc1ccc(O)c2ccccc12)c1ccc(OC(F)(F)F)cc1`: 21.3% (inactive) and -2.71% (inactive).
The matching figures for `Cc1ccc2nc(N3CCN(C(=O)c4ccco4)CC3)sc2c1`: 15.7% (inactive) and -1.75% (inactive).
For `Cc1cc2oc3ccc(NCCC4CCCN4C)cc3c(=O)c2cc1C` (stereo unspecified), the inhibition in [10] was 10.1% (inactive). In [11], the activation (fluorescence interference) is 4.87% (inactive).
Turning to `CC(=O)Nc1ccc(Nc2cc(C)nc(Nc3ccc(NC(C)=O)cc3)n2)cc1`, the inhibition in assay [10] was 10.4% (inactive). Further, in assay [11], the activation (fluorescence interference) was 4.46% (inactive).
As to `C#CCOCCOCCOCCNc1nc(N2CCN(C(=O)CCCCCCCCCCNC(=O)Cn3cc(CCCCCN)nn3)CC2)nc(N2CCN(C(=O)CCCCCCCCCCNC(=O)[C@H](CO)n3cc(CCCSC)nn3)CC2)n1`, the inhibition in [10] was 60.8% (active). Also, the activation (fluorescence interference) in assay [11] was 4.21% (inactive). Also, the IC50 in assay [12] is > 100 µM (inactive).
As to `O=C(CCCN1CCc2[nH]c3ccc(F)cc3c2C1)c1ccc(F)cc1`, the inhibition in assay [10] was 65.3% (active). Further, in [11], the activation (fluorescence interference) is 4.85% (inactive). The IC50 in assay [12] is > 100 µM (inactive).
The matching figures for `CC(C)CC[n+]1ccn(C2=C([O-])c3ccccc3C(=O)/C2=N\S(=O)(=O)c2ccccc2)c1`: 62.6% (active), 5.73% (inactive) and > 100 µM (inactive).
Consider `COc1cccc(-c2sc3ccc(OC)cc3c2-c2ccc(OCCN3CCCCC3)cc2)c1`, for which the inhibition in [10] was 4.75% (inactive); in assay [13], 32.7% (active). Moreover, the activation (fluorescence interference) in [11] was 11.8% (inactive).
As to `COc1ccc(N(CCC(=O)NCCc2ccccc2)S(=O)(=O)c2ccc(C)cc2C)cc1`, in [10], the inhibition was 35.9% (inactive). In assay [11], the activation (fluorescence interference) is 3.62% (inactive).
The matching figures for `Cc1cc(N2CCCC2)ccc1NC(=O)COc1ccc(Cl)cc1`: 28.9% (inactive) and 1.52% (inactive).
As to `CCc1ccc(CNC(=O)C2CCN(c3nnc(C)c4c(C)n(-c5ccc(C)cc5)nc34)CC2)cc1`, the inhibition in [10] is 13.2% (inactive); in [13], 23.7% (active); in [6] it was -2.57% (inactive); in assay [7] it was 20.1% (inactive). Besides, the activation (fluorescence interference) in assay [11] was 0.21% (inactive).
On to `O=C1NNC(c2ccccc2)=N/C1=C\c1ccc(Cl)cc1`, for which the inhibition in assay [10] was 43.9% (active). Further, in assay [11], the activation (fluorescence interference) is 7.08% (inactive). Further, the IC50 in assay [12] is > 100 µM (inactive).
